TGFb SMAD3 inh: TGF-b pathway inhibition. HepG2 CAGA-GFP TGF-b/SMAD3 reporter, GFP fluorescence, 18 h; TGF-beta stimulated, 500 pg/mL final. Potency, µM (titrated, usually from 46.1 µM), hits mostly inhibitors. 410,000 tested, 1.2% active. AID 588855; note: nearly all actives have a fitted effect of over 65% in size
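Using HEPG2 CAGA-GFP reporter cells at 1000 cells/well, we pinned test compounds, stimulated with recombinant TGF-beta (500 pg/mL final) and measured total well GFP after 18 h.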
HT1080NT lethal: kills 2HG-producing HT-1080-NT fibrosarcoma cells | HT-1080-NT fibrosarcoma viability, CellTiter-Glo ATP luminescence, 48 h | 360,000 tested, 1.6% active | Potency, µM (series often up to 46.1 µM), usual class: cytotoxic | AID 686970;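 note: NT is the 2HG producing partner of a matched IDH1 knockdown line; nearly all actives have a fitted effect of over 55% in size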
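HT-1080-NT; 750 cells/well; 5% FBS RPMI; 48 h compound, 37 degrees C; CellTiter-Glo luminescence; curve fitting and curve-class assignment.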
TDP1 cell noCPT: qHTS for Inhibitors of human tyrosyl-DNA phosphodiesterase 1 (TDP1): qHTS in cells in absence of CPT; DT40 Tdp1-/- hTDP1 cells, no CPT, ATP luminescence, 48 h; Potency, µM (top dose mostly 46.2 µM), actives largely listed as inhibitors; 420,000 tested, 15% active; AID 686978, 2013; note: nearly all actives have a fitted effect of over 55% in size
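Compound effects on proliferation are scored in DT40 Tdp1-/-;hTDP1 cells in the absence of CPT. ATP levels (CellTiter-Glo luminescence) are recorded after a ≥48 hr, 37 °C incubation.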
DT40 TDP1 CPT: growth inhibition of DT40 Tdp1-/-;hTDP1 cells with camptothecin (screen for TDP1 inhibitors) | chicken DT40 Tdp1-/-;hTDP1 cells + 20 nM CPT, ATP luminescence, 48 h | Potency, µM (highest dose often 46.2 µM), hits mostly inhibitors | 420,000 tested, 12% active | AID 686979; note: nearly all actives have a fitted effect of over 55% in size
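Chicken DT40 Tdp1-/- cells stably complemented with human TDP1 were seeded at 400 cells/well in medium containing 20 nM camptothecin, exposed to pin-transferred compounds, and grown at 37 °C for at least 48 hr. Viability was read as ATP luminescence.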
HT1080 IDH1KD tx: toxicity to HT-1080 IDH1 knockdown cells (counter line) | HT-1080 IDH1 knockdown viability, ATP luminescence, 48 h | Potency, µM (titrated, usually from 46.1 µM), most hits filed as cytotoxic | 360,000 tested, 2% active | AID 686971
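HT-1080-IDH1KD cells (IDH1 knocked down), 750/well in RPMI with 5% FBS, treated with compound 48 h at 37 degrees C. Viability by CellTiter-Glo luminescence, normalised to DMSO and no-cell wells; concentration-response curves classed.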
HepG2 tox: HepG2 cytotoxicity, counter-screen for TGF-b inhibitors; HepG2 CAGA-GFP viability, ATP luminescence, 18 h; 410,000 tested, 0.76% active; Potency, µM (top dose mostly 46.1 µM), hits mostly cytotoxic; AID 588856
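CellTiter-Glo luminescence gave cytotoxicity after 18 hours at 37 degrees C. The cells were HepG2 CAGA-GFP in 1% FBS DMEM, stimulated with 500 pg/mL TGF-beta after compound addition. %Activity was normalised to no-cell wells (complete cell-killing) and DMSO (no toxicity), and curves were fitted and classified.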
A number is an active result; - = inactive; ? = inconclusive; . = not tested or not shown; [ ] = remark or other dose. Most compounds without a hit are left out; they make up all but 17% or so of the library. Calls come from the whole dose curve; as a rule, active = well fitted curve in the direction sought with a large enough effect; inconclusive = small, poorly fitted or top-dose-only effect, or another doubt; inactive = no such curve, though single readings can be large; an effect the other way counts as inactive or inconclusive.

SMILES	TGFb SMAD3 inh	HT1080NT lethal	TDP1 cell noCPT	DT40 TDP1 CPT	HT1080 IDH1KD tx	HepG2 tox
CCc1ccc(NC(=O)c2cnn3ccccc23)cc1	-	?	-	-	?	-
Cc1ccc(Oc2c(C=O)c3ccccc3n2C)cc1	-	-	?	3.3µM	-	-
COc1cccc(C(NC(C)=O)c2nc(-c3cccc(O)c3)cs2)c1 (stereo not drawn)	-	?	18µM	23µM	-	-
O=C1NC[C@@H](CCCCN2CCN(CCC3CCCCC3)C(=O)C2=O)N(CCC2CCCCC2)C1=O	.	-	-	-	-	.
CCc1ccc(NC(=O)C2CCN(S(=O)(=O)c3ccc4c(c3)N(C(C)=O)CCO4)CC2)cc1	-	-	18µM	-	-	-
COc1cc2c(CCNC(C)=O)c[nH]c2cc1Cl	-	-	-	-	-	-
CCOc1cc(/C=N/Nc2nn3cnnc3c3ccccc23)ccc1O	-	?	?	?	?	-
CCCCCCCCCCOC(=O)Cn1c(COc2ccccc2OC)[n+](C)c2ccccc21	?	14.6µM	1.3µM	1.03µM	20.6µM	-
COc1cc2c(cc1OC)C(c1cc(-c3cc(Cl)ccc3Cl)oc1C)=NCC2	-	.	1µM	1.3µM	.	-
Cc1c(C(=O)NN2CCCCC2)nn(-c2ccc(Cl)cc2Cl)c1-c1ccc(Cl)cc1	.	.	19µM	?	.	.
CCOc1ccccc1NC1=C(OC)C(=O)C(Nc2ccccc2OCC)=C(OC)C1=O	-	-	?	-	-	-
CCCCCCCCCCCCCC(=O)O[C@H](CC(=O)O)C[N+](C)(C)C	.	.	-	?	.	.
CCOc1ccc(OCCCCOc2ccccc2C(C)=O)cc1	-	-	?	?	-	-
CCOC(=O)c1c(-c2ccccc2)csc1NC(=O)c1cc2ccccc2oc1=O	-	-	16µM	?	-	-
COc1cc(/C=N/NC(=O)C2c3ccccc3Oc3ccccc32)ccc1O	-	-	?	?	-	-
CCCNC(=O)Cn1nc(-c2ccc(C)c(C)c2)c2cnc3ccc(F)cc3c21	-	.	-	?	.	-
CC1=C(C(=O)N(C(C)C)C(C)C)CC(CC(=O)NC2CCCC2)C(=O)N1Cc1ccc(C(C)(C)C)cc1 (stereo not drawn)	?	?	23µM	21µM	?	-
C[C@@H]1[C@H](c2ccccc2)OCCS(=O)(=O)N1Cc1ccc(F)cc1	-	.	?	?	.	-
COc1ccc([C@@H]2[C@@H](C)N(c3ccccc3)c3ccccc3C(=O)N2Cc2ccccc2)cc1	?	?	16µM	?	?	-
Cc1c(C(=O)N(Cc2ccco2)Cc2ccccc2Cl)oc2ccc(F)cc12	?	.	14.6µM	?	.	-
CCCCOc1ccc(C2c3c(-c4ccccc4O)n[nH]c3C(=O)N2Cc2ccncc2)cc1OC (stereo not drawn)	?	.	23µM	?	.	-
CCC(c1ccccc1)C(CC)c1cc(O)c(O)c(O)c1 (stereo not drawn)	?	?	8.2µM	16.4µM	?	-
CCOC(=O)C1(Cc2ccccc2C#N)CCCCC1=O (stereo not drawn)	-	-	?	-	-	-
Cc1cc(OCC(=O)Nc2c(C(=O)c3ccccc3)oc3ccccc23)cc(C)c1Cl	-	.	-	-	.	-
O=C(NN1CCOCC1)c1cc(-c2ccc(Br)s2)nc2ccccc12	?	-	?	?	-	-
SMILES	TGFb SMAD3 inh	HT1080NT lethal	TDP1 cell noCPT	DT40 TDP1 CPT	HT1080 IDH1KD tx	HepG2 tox
CC[C@]12c3[nH]c4cc(-c5ccco5)ccc4c3CCN1C(=O)[C@@H](CC(=O)NC/C=C(\C)CCC=C(C)C)C[C@@H]2C(=O)N1CCN(C(=O)C2CC2)CC1	?	?	?	?	?	-
CN(CC(=O)Nc1ccc(Cl)c(C(F)(F)F)c1)C(=O)Cc1ccsc1	-	-	16µM	16µM	-	-
NC(=O)c1ccc(NC(=O)CNc2cc(S(=O)(=O)N3CCOCC3)ccc2N2CCCC2)cc1	-	-	?	-	-	-
Cc1nn(-c2ccccc2)c(Oc2ccccc2)c1C=O	-	-	13µM	16µM	-	-
O=C(CSc1nnnn1-c1cccc2ccccc12)NC(C(=O)O)(c1ccccc1)c1ccccc1	-	-	-	-	-	-
O=C(COc1ccccc1C(=O)Nc1ccccc1)Nc1ccccc1Br	-	.	?	?	.	-
COc1ccccc1-c1cnc(C(O)c2cc(C)c(OC)c(C)c2)[nH]1 (stereo not drawn)	-	?	23µM	23µM	?	-
COc1cc2ncc3c(-c4ccccc4)nn(CC(=O)NC4CCCCC4)c3c2cc1OC	-	.	14.6µM	14.6µM	.	-
COc1ccc2[nH]c(=O)c(CN(CCN3CCCC3)C(=O)Nc3ccccc3Cl)cc2c1	-	-	?	?	-	-
Cc1nn(Cc2c(F)c(F)c(F)c(F)c2F)c(C)c1NC(=O)c1cccc(COc2ccc(Cl)cc2)c1	?	-	7.3µM	10µM	-	-
CC(CNC(=O)c1cnn(-c2ccc(F)cc2)c1-n1cccc1)c1ccccc1 (stereo not drawn)	10µM	.	.	.	.	-
CCOC(=O)c1c(NC(=O)c2ccc(Br)cc2)sc2c1CCCC2	-	.	-	-	.	-

High-throughput results deposited in PubChem by National Center for Advancing Translational Sciences (NCATS).
